About 170 (7.4%) of roughly 2,300 compounds were called active.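 How the source made its calls: active means over 5% cells positive for green fluorescent reporter, or over 2% positive for both it and APC stain; inactive means the rest, inconclusive results apart.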 Only a sample is shown.

A short description of this assay: fluorescent artefacts in myeloid progenitor cells – cell-based, flow cytometry, GFP/APC, Cherry Pick01, artefact control for AML myeloid differentiation project, confirmation (AID 651707).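 On double positive: share of cells both GFP positive and bound by Mac1 APC antibody.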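 On fluorescence response: range taken on the double positive population between DMSO and positive control.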 As to conditions: ER-HoxA9 myeloid progenitors, no estrogen, GFP autofluorescence flow cytometry, stronger effect = higher value; double positive: measured here: double positive GFP/APC population; fluorescence response: vehicle wells 0%, positive control 100%.
In the case of `CN1OC(COC(=O)c2ccc(Cl)cc2)CC1c1ccccc1` (stereo unspecified), the fluorescence response was 0.3% (inactive).
Same read-out and setting: the same measure for `COc1ccc(-c2nnc(SCC(=O)c3cccs3)o2)c(OC)c1`: 3.4% (inactive); for `O=S(=O)(NCc1cccnc1)c1ccc(Cl)nc1`: 0.4% (inactive); for `C=CCNc1nnc(SCC(=O)N2CCCCC2)c2ccccc12`: 0.3% (inactive).
On to `O=C(CN1CCN(C2CCCCC2)CC1)Nc1ccccc1N1CCCCC1`, for which the fluorescence response is 0% (inactive).
Regarding `CN1CCC(CN)(N2CCN(c3ccccc3)CC2)CC1`, the fluorescence response is 0.6% (inactive).
Take `COc1cc(N=Cc2c(O)[nH]c3ccccc23)cc(OC)c1OC`: the fluorescence response is 0% (inactive).
Consider `O=C(NC(=O)c1ccccc1)Nc1ccccc1O`, for which the fluorescence response is 1.3% (inactive).
Same read-out and setting: as for `CC(C)(C)OC(=O)CNC(=O)c1[nH]cnc1C(=O)N[C@@H](Cc1ccccc1)C(=O)OCc1ccccc1`, the figure is 0% (inactive); as for `Cc1nc(C)c(-c2nnc(-c3cccc(S(=O)(=O)N(C)C)c3)o2)cc1C(=O)NN`, 0.7% (inactive).
Consider `CCOC(=O)C1=C(CN2CCc3ccccc32)NC(=O)NC1c1cccc([N+](=O)[O-])c1` (stereo unspecified), for which the fluorescence response was 0% (inactive).
On to `O=S(=O)(c1ccc(Br)cc1)c1nc(-c2ccccc2)oc1NCc1cccnc1`, for which the fluorescence response was 1.5% (inactive).
`N#C/C(=C/c1ccc(N2CCCCC2)o1)C(=O)NCCc1c[nH]c2ccccc12`: the fluorescence response is 64.7% (active).
Take `CCOc1ccc(NC(=O)CSc2nc3c(c(=O)n2-c2ccccc2OC)SCC3)cc1`: the fluorescence response was 0.5% (inactive).
Same read-out and setting: as for `Cc1ccc2c(c1)c1ncn(Cc3ccc(F)cc3)c(=O)c1n2C`, the figure is 0% (inactive).
On the same count and under the same terms, the same measure for `Cc1nn(-c2cc(Cl)ccc2N)c(=O)c2ccccc12`: 0% (inactive); for `CCOc1ccc(C(=O)Nc2ccc(S(=O)(=O)NCC3CCCO3)cc2)cc1OCC` (stereo unspecified): 0.3% (inactive).
Consider `O=C(Nc1cccc2ncccc12)c1ccc(-c2ccc(Cl)cc2Cl)o1`, for which the fluorescence response was 0.6% (inactive).
For `Cn1c(CNC(=O)c2ccccc2F)nnc1SCc1ccc(F)cc1`, the fluorescence response was 0% (inactive).
`Cc1cccc(C)c1NC(=O)CCS(=O)(=O)c1cccc2nsnc12`: the fluorescence response was 0% (inactive).
With `Fc1cccc(Cl)c1CSc1ccc(-c2ccco2)nn1`, the double positive was found to be 0.2% and the fluorescence response is 0.5% (inactive).
In the case of `N#CC1=C(N)Oc2c(sc3ccccc23)C1c1ccco1` (stereo unspecified), the fluorescence response was 0% (inactive).
Consider `O=C(CCCN1C(=O)CCC1=O)Nc1ccc(Cl)c(C(F)(F)F)c1`, for which the fluorescence response was 0% (inactive).
The same measure, in the same setting: the same measure for `C/C(=C\c1ccccc1)C1NC(=O)c2c(sc3c2CCCC3)N1` (stereo unspecified): 0% (inactive).
For the compound `CCOC(=O)c1c(-c2ccc(C)cc2)csc1/N=C(\C)C1=C(O)c2ccccc2C1=O`, the fluorescence response was 0% (inactive).

The record behind these values is PubChem BioAssay AID651707 (NMMLSC, 2012).
